Compound activity deposited in PubChem BioAssay by National Center for Advancing Translational Sciences (NCATS).
An excerpt weighted towards active compounds, which were near 5.8% of everything screened.
KB-V1 cytotox: KB-V1 MDR subline cytotoxicity | KB-V1 MDR cells viability, CellTiter-Glo, 72 h | Potency, µM (doses to about 46.1 µM), usual class: cytotoxic | 400,000 compounds, 3.4% hits | AID 1347076; also: nearly all actives have a fitted effect of over 60% in size
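KB-V1, DMEM (no phenol red) + 10% FBS; cpd pin-transferred, titration series; 72 h, 37 degrees C; CellTiter-Glo, luminescence. Data normalized, curve-fit.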
SW480 rerep: inducers of DNA re-replication in SW480 colon cancer cells; SW480 DNA re-replication, Hoechst DNA content imaging, 48 h; Potency, µM (series often up to 46.1 µM), most hits filed as activators; 340,000 compounds, 1.8% hits; AID 624297; also: nearly all actives have a fitted effect of over 55% in size
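Cells (250 per well) received 23 nL compound or DMSO by pin tool and were kept 48 hr at 37 C, 5% CO2. Nuclei were then stained with Hoechst for 40 min and scanned for DNA content.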
PINK1 expr mod: PINK1 expression modulation. 410,000 compounds, 0.2% hits. Potency, µM (highest dose often 76.6 µM), hits mostly activators. AID 624263. PINK1 immunofluorescence, high-content cytometry, 24 h; active = well fitted activation curve with a large enough effect; inconclusive = small, poorly fitted or top-dose-only effect; cell line not stated here; also: nearly all actives have a fitted effect of over 65% in size
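Measures PINK1 amount and localization on or inside mitochondria by immunofluorescence. Stable cells get compounds at 5 concentrations for 24 hours before fixation and staining; CCCP controls included.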
MCF10A rereplic: induces DNA re-replication in MCF 10a normal breast cells; MCF 10A DNA re-replication, Hoechst nuclear intensity, 48 h; Potency, µM (series often up to 46.1 µM), actives largely listed as activators; 350,000 compounds, 2.9% hits; also: nearly all actives have a fitted effect of over 50% in size
KB-3-1 tox: kills parental KB-3-1 adenocarcinoma cells | KB-3-1 viability, CellTiter-Glo ATP luminescence, 72 h | Potency, µM (highest dose often 46.1 µM), usual class: cytotoxic | 400,000 compounds, 1.4% hits | AID 1347075; also: nearly all actives have a fitted effect of over 60% in size
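Screening of KB-3-1 cells (DMEM, 10% FBS, phenol-red free) ran from lowest to highest compound concentration; after 72 h at 37 °C viability was read luminescently and curves fitted.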
12-LOX inh: blocks human arachidonate 12S-lipoxygenase. P18054. purified 12hLO, xylenol orange hydroperoxide absorbance. Potency, µM (doses to about 108 µM), usual class: inhibitors. 580,000 compounds, 1.1% hits
Target sequence (P18054 whole entry, looked up): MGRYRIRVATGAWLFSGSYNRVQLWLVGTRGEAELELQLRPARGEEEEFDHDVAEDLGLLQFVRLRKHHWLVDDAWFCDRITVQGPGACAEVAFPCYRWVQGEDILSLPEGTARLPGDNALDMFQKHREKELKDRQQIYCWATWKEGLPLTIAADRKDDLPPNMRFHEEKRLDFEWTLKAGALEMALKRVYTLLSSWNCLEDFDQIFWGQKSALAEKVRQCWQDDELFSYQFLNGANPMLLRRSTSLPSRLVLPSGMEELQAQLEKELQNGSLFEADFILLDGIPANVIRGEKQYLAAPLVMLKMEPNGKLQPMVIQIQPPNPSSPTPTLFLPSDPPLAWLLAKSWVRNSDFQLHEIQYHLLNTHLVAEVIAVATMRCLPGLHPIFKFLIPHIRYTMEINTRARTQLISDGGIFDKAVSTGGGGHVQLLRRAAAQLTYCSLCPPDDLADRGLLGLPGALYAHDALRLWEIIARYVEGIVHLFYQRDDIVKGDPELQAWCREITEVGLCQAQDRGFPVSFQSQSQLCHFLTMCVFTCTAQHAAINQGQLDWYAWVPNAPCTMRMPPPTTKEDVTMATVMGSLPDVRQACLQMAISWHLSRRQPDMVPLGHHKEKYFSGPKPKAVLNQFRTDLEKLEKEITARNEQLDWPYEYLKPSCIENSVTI
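Hydroperoxide product was detected by ferrous iron/xylenol orange as the 573 to 405 nm absorbance ratio. Arachidonic acid at 40 uM (final) was turned over for 30 min at room temperature by 150 nM human 12hLO, pH 7.0 Hepes buffer, after 15 min compound preincubation.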
Hits are given with their value; ! = not confirmed by another sample; [ ] = another dose, or the depositor's remark. Unless noted, calls follow the shape of the dose curve; as a rule, active = well fitted curve in the direction sought with a large enough effect; inconclusive = small, poorly fitted or top-dose-only effect, or another doubt; inactive = no such curve, though single readings can be large; an effect the other way counts as inactive or inconclusive.

Results for N=c1ccn(Cc2cccc(Cl)c2)cc1 ?
KB-V1 cytotox: inconclusive; SW480 rerep: inactive; PINK1 expr mod: inactive; MCF10A rereplic: inconclusive; KB-3-1 tox: inconclusive; 12-LOX inh: inactive

How did COc1ccc(NC(=S)N/C(=N/CS(=O)(=O)c2ccccc2)c2ccccc2)cc1 do in these assays?
KB-V1 cytotox: inactive; SW480 rerep: inconclusive; PINK1 expr mod: inactive; MCF10A rereplic: 16µM; KB-3-1 tox: inactive; 12-LOX inh: inconclusive

Results for Cc1nc(Nc2ccccc2)sc1C(=O)c1ccccc1 ?
KB-V1 cytotox: inactive; SW480 rerep: inactive; PINK1 expr mod: inactive; MCF10A rereplic: inconclusive; KB-3-1 tox: inactive; 12-LOX inh: inactive

What do the screens show for `COc1cccc(OC)c1C(=O)Nn1c(-c2cccc(C)c2)nc2ccccc2c1=O`?
KB-V1 cytotox: inactive; SW480 rerep: inactive; PINK1 expr mod: inactive; MCF10A rereplic: inactive; KB-3-1 tox: inactive; 12-LOX inh: inactive

What do the screens show for `CCCc1n[nH]c(=S)n1Cc1ccco1`?
KB-V1 cytotox: inactive; SW480 rerep: inactive; PINK1 expr mod: inactive; MCF10A rereplic: inactive; KB-3-1 tox: inactive; 12-LOX inh: inactive

What do the screens show for `COc1ccccc1N(C)S(=O)(=O)c1ccc(Cl)c(C(=O)OCc2c(C)noc2C)c1`?
KB-V1 cytotox: inactive; SW480 rerep: inconclusive; PINK1 expr mod: inactive; MCF10A rereplic: 16µM; KB-3-1 tox: inactive; 12-LOX inh: inactive

How did CC(C)c1ccc(CN(C)CC(=O)NC(N)=O)cc1 do in these assays?
12-LOX inh: inactive

What do the screens show for `O=C(NCCOc1cccc(Cl)c1Cl)c1cc(-n2cnnc2)ccc1Cl`?
KB-V1 cytotox: inactive; SW480 rerep: inactive; PINK1 expr mod: inactive; MCF10A rereplic: inactive; KB-3-1 tox: inactive; 12-LOX inh: inactive

What do the screens show for `O=C(Nc1cc(Cl)ccc1F)c1ccc(-n2cncn2)c([N+](=O)[O-])c1`?
KB-V1 cytotox: inactive; SW480 rerep: inactive; PINK1 expr mod: inactive; MCF10A rereplic: inactive; KB-3-1 tox: inactive; 12-LOX inh: inactive

What do the screens show for `CCC(=O)c1ccc(OCC(O)Cn2c(C)nc3ccccc32)cc1` (stereo unspecified)?
KB-V1 cytotox: 8.2µM; SW480 rerep: inactive; PINK1 expr mod: inactive; MCF10A rereplic: inactive; KB-3-1 tox: inactive; 12-LOX inh: inconclusive

How did COc1ccc(Oc2c(C)oc3cc(OCC(=O)N4CCCC4)ccc3c2=O)cc1 do in these assays?
12-LOX inh: inactive

Results for C=C[C@H](CC(C)C)N(Cc1ccccc1)S(=O)(=O)N(Cc1ccccc1)[C@@H](C=C)CC(C)C ?
KB-V1 cytotox: inactive; SW480 rerep: inactive[9.22 µM]; PINK1 expr mod: inactive; MCF10A rereplic: 9.2µM; KB-3-1 tox: inactive; 12-LOX inh: inconclusive

What do the screens show for `CCOC(=O)c1sc(NC(=O)CSc2nnc(C)s2)c(C(=O)OCC)c1C`?
KB-V1 cytotox: 1.6µM; SW480 rerep: inactive; PINK1 expr mod: inactive; MCF10A rereplic: inactive; KB-3-1 tox: inactive; 12-LOX inh: inactive

Results for NC(=O)C1CN(CC(=O)Nc2cc(Cl)ccc2Cl)c2ccccc2O1 (stereo unspecified) ?
12-LOX inh: inactive

Results for COc1ccc(CCC(C)(O)c2cc(-c3ccc(OC)cc3)no2)cc1 (stereo unspecified) ?
12-LOX inh: inactive

How did COc1nc(-c2cccs2)cc(-c2ccc(C)cc2)c1C#N do in these assays?
KB-V1 cytotox: 11.2µM; SW480 rerep: 3.98µM; PINK1 expr mod: inconclusive; MCF10A rereplic: inconclusive; KB-3-1 tox: 15.8µM; 12-LOX inh: inactive

What do the screens show for `O=C(CC[C@@H]1CNC(=O)[C@@H]2C[C@H](NC(=O)Nc3cccc(Cl)c3)CN12)NCc1cccnc1`?
12-LOX inh: 45µM

Results for Cc1ccc2nc(NC(=O)C3CCN(c4ncnc5sc(C)c(C)c45)CC3)sc2c1 ?
SW480 rerep: inactive; PINK1 expr mod: inactive; MCF10A rereplic: 23µM

What do the screens show for `COc1ccc(-c2n[nH]c3c2CN(C(=O)c2ccc(OC)c(OC)c2)CC3)cc1`?
KB-V1 cytotox: inconclusive; SW480 rerep: inconclusive; PINK1 expr mod: inactive; MCF10A rereplic: 20.6µM; KB-3-1 tox: 7.31µM; 12-LOX inh: inactive

What do the screens show for `COc1ccc(-n2nc([N+](=O)[O-])c(=NCc3cccnc3)n2O)cc1`?
KB-V1 cytotox: 21µM; SW480 rerep: inactive; PINK1 expr mod: inactive; MCF10A rereplic: inactive; KB-3-1 tox: inactive; 12-LOX inh: inactive

What do the screens show for `c1ccc(-c2ccnc(NCC3OCCc4ccccc43)n2)nc1` (stereo unspecified)?
12-LOX inh: inactive

How did O=C(Cc1ccc(Cl)cc1)Nc1ccc(SC(F)F)cc1 do in these assays?
KB-V1 cytotox: 20.6µM; SW480 rerep: inactive; PINK1 expr mod: inactive; MCF10A rereplic: inconclusive; KB-3-1 tox: inconclusive; 12-LOX inh: inactive

Results for O=C(O)Cc1sc(Nc2ccccc2)nc1-c1cccs1 ?
KB-V1 cytotox: inactive; SW480 rerep: inconclusive; PINK1 expr mod: inactive; MCF10A rereplic: 23µM; KB-3-1 tox: inactive; 12-LOX inh: inconclusive

What do the screens show for `COc1ccc(CNC(=O)C2CC(c3cc(C(F)(F)F)cc(C(F)(F)F)c3)=NO2)cc1` (stereo unspecified)?
KB-V1 cytotox: inconclusive; SW480 rerep: inactive; PINK1 expr mod: inactive; MCF10A rereplic: 6.5µM; KB-3-1 tox: inconclusive; 12-LOX inh: inactive

What do the screens show for `O=C(OCCc1ccccc1)c1cccc([N+](=O)[O-])c1`?
12-LOX inh: inactive

Results for COC(=O)[C@]12CCCCC=C1N(Cc1ccc(Cl)cc1Cl)C(=O)[C@H](CC(=O)NCc1ccc(OC)c(OC)c1)C2 ?
KB-V1 cytotox: inconclusive; PINK1 expr mod: inactive; KB-3-1 tox: inconclusive; 12-LOX inh: inactive

How did Cc1cc(C)c(Nc2n[nH]c(=S)s2)cc1C do in these assays?
KB-V1 cytotox: inactive; PINK1 expr mod: inactive; KB-3-1 tox: inactive; 12-LOX inh: 28µM

What do the screens show for `COc1cccc(C(=O)Nc2cccc(C(=O)NCC(C)C)c2)c1`?
KB-V1 cytotox: 18µM; SW480 rerep: inactive; PINK1 expr mod: inactive; MCF10A rereplic: inactive; KB-3-1 tox: inactive; 12-LOX inh: inactive

What do the screens show for `Cc1ccc(OCC(=O)Nc2ccccc2N2CCCC2)c(C)c1`?
KB-V1 cytotox: inactive; SW480 rerep: inactive; PINK1 expr mod: inconclusive; MCF10A rereplic: inactive; KB-3-1 tox: inactive; 12-LOX inh: inactive

Results for O=C(NN1CCOCC1)c1ccn(COc2cccc(Cl)c2Cl)n1 ?
12-LOX inh: inactive

Results for Cc1ccc2c(C)c(C)c(=O)n(C)c2c1 ?
KB-V1 cytotox: 15µM; SW480 rerep: inactive; PINK1 expr mod: inactive; MCF10A rereplic: inactive; KB-3-1 tox: inactive; 12-LOX inh: inactive

How did O=C(Nc1csnn1)c1csnn1 do in these assays?
KB-V1 cytotox: inactive; SW480 rerep: inactive; PINK1 expr mod: inactive; MCF10A rereplic: inactive; KB-3-1 tox: inactive; 12-LOX inh: 10µM

How did O=C(NCCc1noc(-c2ccncc2)n1)c1ccccc1 do in these assays?
12-LOX inh: 8.91µM
